Hits are enriched below; roughly 11% of the tested compounds scored in any of these assays.
HEK cytotox: HEK 293 cell cytotoxicity | HEK 293 viability, ATP luminescence (CellTiter-Glo), 48-72 h | 94,000 tested, 6.6% active | Potency, µM (series often up to 115 µM), hits mostly inhibitors; further: nearly all actives have a fitted effect of over 60% in size
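qHTS cytotoxicity; HEK 293, 250 cells/well; compound pinned; 48 or 72 hr, 37 degree Celsius, 5% CO2, 95% humidity; CellTiter-Glo, 10 min RT; luminescence (ATP).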
Luciferase inh: inhibitors of firefly (Photinus pyralis) luciferase; P08659; purified P. pyralis luciferase, luminescence, biochemical; Potency, µM (titrated, usually from 115 µM), actives largely listed as inhibitors; 76,000 tested, 2.5% active; AID 1347043; further: nearly all actives have a fitted effect of over 65% in size
Target sequence (P08659 whole entry, looked up): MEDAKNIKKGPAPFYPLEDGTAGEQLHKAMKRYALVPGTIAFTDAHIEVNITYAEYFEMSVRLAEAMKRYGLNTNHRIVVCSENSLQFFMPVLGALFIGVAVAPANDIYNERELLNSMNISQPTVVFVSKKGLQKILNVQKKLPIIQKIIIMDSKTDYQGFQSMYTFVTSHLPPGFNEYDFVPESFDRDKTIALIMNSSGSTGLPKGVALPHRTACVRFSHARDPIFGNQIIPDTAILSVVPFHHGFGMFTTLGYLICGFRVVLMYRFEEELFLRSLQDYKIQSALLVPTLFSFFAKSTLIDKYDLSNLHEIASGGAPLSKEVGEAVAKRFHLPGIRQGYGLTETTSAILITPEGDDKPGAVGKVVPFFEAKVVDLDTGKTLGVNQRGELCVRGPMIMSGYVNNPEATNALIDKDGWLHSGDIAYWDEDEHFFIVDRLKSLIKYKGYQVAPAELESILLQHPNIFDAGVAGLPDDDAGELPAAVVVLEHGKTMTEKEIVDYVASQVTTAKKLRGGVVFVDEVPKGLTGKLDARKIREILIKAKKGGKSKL
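FLuc 10nM, D-luciferin 10uM, ATP 10uM, Mg acetate 10mM, Tris acetate pH 7.5, Tween/BSA; cpd qHTS; enzyme added last; CCD luminescence.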
NPR1 antag: human Npr1 receptor antagonism; HEK293 hNpr1 GloSensor cGMP, ANP-stimulated luminescence; AID 1347048; Potency, µM (top dose mostly 46.3 µM), most hits filed as inhibitors; 76,000 tested, 1.6% active; calls by dose curve; further: nearly all actives have a fitted effect of over 60% in size
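HEK293 cells stably expressing human Npr1 and cGMP GloSensor pGS-40F, loaded 2 h with 2% GloSensor reagent, given compound 30 min at room temperature. Luminescence read before and 20 min after 0.1 nM hNppA.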
3T3 cytotox: cytotoxic compounds in NIH 3T3 cells; NIH 3T3 viability, CellTiter-Glo ATP luminescence, 48-72 h; Potency, µM (highest dose often 96.7 µM), hits mostly inhibitors; 94,000 tested, 4.3% active; further: nearly all actives have a fitted effect of over 55% in size
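First NIH 3T3 cells are plated at 400 cells/well; next compound is pinned in; then plates incubate 48 or 72 hr at 37 °C; finally CellTiter-Glo is added and luminescence read after 10 min.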
A number is an active result; i = inactive; ? = inconclusive; nt = not tested or not shown. Unless noted, the call rests on the fitted dose curve; in most records, active means well fitted curve in the direction sought with a large enough effect; inconclusive means small, poorly fitted or top-dose-only effect, or another doubt; inactive means no such curve, though single readings can be large; an effect the other way counts as inactive or inconclusive.

SMILES	HEK cytotox	Luciferase inh	NPR1 antag	3T3 cytotox
Cc1noc(C)c1-c1cc2c(cc(-c3ccccc3)n2C)c(N2CCOCC2)n1	56.2µM	i	i	31.6µM
Cc1noc(C)c1[S+](=O)([O-])N1CCN(C(=O)c2nc3cccnc3n(Cc3ccccc3)c2=O)CC1	i	nt	nt	i
Cn1ncc(N2CCC(CNC(=O)C3=Cc4ccccc4OC=C3)C2)cc1=O (stereo not given)	i	?	i	?
COc1ccc(-c2cc(N3CCCC(NC(=O)c4ccc(C)c(F)c4)C3)n[nH]2)cc1 (stereo not given)	?	i	i	?
Cc1nc(-c2ccc(Cl)cc2)n(CC(=O)Nc2cccc(C(F)(F)F)c2)c(=O)c1CCO	40µM	i	i	?
COc1ccc2nc(C[C@@H]3C[C@@H](C(C)C)[C@H](CN(Cc4ccccc4F)Cc4ccccc4F)C=C3C)[nH]c2c1	?	i	i	14.1µM
COCCN1C(=O)CCc2cc(NC(=O)c3ccc4c(c3)OCO4)ccc21	?	39.8µM	i	i
CCn1nc(-c2ccc3c(c2)OCCO3)nc1N(C)C	i	40µM	i	i
O=C(Nc1ccc2c(c1)C(=O)N1CCC[C@H]1C(=O)N2)c1cc(-c2ccc3c(c2)CCO3)n[nH]1	i	i	i	i
COCCN1C(=O)c2ccccc2C(C(=O)Nc2nc3ccccc3[nH]2)C12CCCCC2 (stereo not given)	79.4µM	i	i	?
CC(=O)NC1(C)CCCN(Cc2ccc(Oc3ccccc3)cc2)C1 (stereo not given)	?	?	i	?
COCCNC(=O)C1CCCN1c1nccc(Nc2ccc(C)cc2)n1 (stereo not given)	?	nt	nt	i
CC(C)CN1CCCC(c2nc3ccc(F)cc3c(=O)[nH]2)C1 (stereo not given)	25.1µM	i	i	31.6µM
Cc1ccccc1-c1[nH]nc2ncc(-c3ccccc3O)nc12	63µM	i	i	?
O=C(NCc1ccc(F)c(F)c1)c1ccc2nnc(C3CC3)n2c1	i	nt	nt	?
CC(C)(C)c1ccc(NC(=O)O[C@@H]2CO[C@H]3[C@@H]2OC[C@@H]3Nc2nccc(-c3ccc(-c4ccccc4)cc3)n2)cc1	28.2µM	i	i	39.8µM
Clc1ccc2nc(N3CCC(NC4CCSC4)CC3)sc2c1 (stereo not given)	?	35µM	11µM	i
CC(=O)Nc1ccc([S+](=O)([O-])NC2CCN(CCn3nc4n(c3=O)CCCC4)C2)cc1 (stereo not given)	i	nt	nt	i
COc1ccccc1-n1c(=O)c(C(=O)N2CCN(c3ncccn3)CC2)nc2cccnc21	i	nt	nt	i
Cc1ccccc1CN1CCOc2cc([S+](=O)([O-])Nc3nncs3)ccc2C1	i	i	i	?
COc1ccc(CCN(Cc2ccccc2F)CC2(O)CCCNC2)cc1 (stereo not given)	25.1µM	i	i	25.1µM
COC1CCN(c2cc(-c3ccccn3)nc3c(C)noc23)CC1	63µM	i	i	?
COCCNc1ncc(-c2cccc(N[S+](C)(=O)[O-])c2)c2c1OCC2	?	63µM	i	?
Cc1cc(OCCN(C)C)c(C)c2c1CC[C@@H]([C@H](C)C(=O)NCc1ccccc1)C2	50.1µM	i	i	56.2µM
O=C(Cc1ccc(F)cc1)NC1CCN(CCn2nc3n(c2=O)CCCC3)C1 (stereo not given)	i	nt	nt	i
SMILES	HEK cytotox	Luciferase inh	NPR1 antag	3T3 cytotox
COc1ccc(-c2cn3cc(C(=O)NCc4cccc(C(F)(F)F)c4)nc3s2)cc1	35µM	nt	nt	?
CNC(=O)c1cc(C)nc2onc(C3CCCN(C(=O)c4ccccc4Cl)C3)c12 (stereo not given)	i	nt	nt	i
COc1cccc(CN2Cc3cc(NC(=O)c4ccc([N+](=O)[O-])cc4)ccc3OCC2=O)c1OC	40µM	i	?	?
Cc1nc(C(=O)N2CCOc3c(O)cc(-c4cccc(Cl)c4)cc3C2)cs1	18µM	i	?	?
Cc1noc(C)c1[S+](=O)([O-])N1CCC(C(=O)N2CCCC(c3nc4ncccc4[nH]3)C2)CC1 (stereo not given)	i	nt	nt	i
CNC(=O)C1(N2CCC[C@H]2C(=O)N2CCC(C)CC2)CCCCC1	i	i	i	i
COc1ccc(-c2nc(C3CC3)nc3c2CN(C(=O)c2ccccc2F)CC3)cc1	i	nt	nt	28µM
CC(C)(C)C(=O)NC1CCN(c2ccnc3ccnn23)CC1	i	nt	nt	i
CCCC(=O)N1Cc2ccccc2CC2(CCCN(Cc3ccc(O)cc3)C2)C1 (stereo not given)	i	nt	nt	i
CCN1C(=O)C2(CCN(S(=O)(=O)c3ccc(C(F)(F)F)cc3)CC2)c2ccccc21	32µM	i	i	i
O=C(c1nnc(CN2CCC(F)(F)CC2)n1-c1cccnc1)N1CCC[C@@H]1C(c1ccccc1)c1ccccc1	i	i	i	25µM
COc1ccc(OCC2(C)COc3ccc(C(=O)N(C)Cc4ccccc4)cc3N2)cc1 (stereo not given)	?	i	i	?
COc1ccccc1-c1cccc(CN2CCCC(C(=O)N3CCN(c4ncccn4)CC3)C2)c1 (stereo not given)	16µM	nt	nt	?
O[C@H]1CC[C@@H](Cc2cc(-c3ccc(F)cc3)on2)O[C@@H]1CNCc1ccncc1	i	i	i	i
COc1ccccc1N1CCCc2ncc(C(=O)N3CCC[C@@H]3c3ccc(F)cc3)cc21	?	i	i	89.1µM
CC1(C)[C@H](Cc2cc(-c3ccc(F)cc3)on2)C[C@@H]1NCc1cccnc1	?	?	11.2µM	?
Cc1noc(-c2nc(-c3ccc4c(c3)OCO4)no2)n1	i	?	i	i
O=c1cc(-c2cccnc2)oc2c(NCCc3ccccn3)nccc12	?	?	i	35.5µM
CC1CCN(CC(=O)N2CCC(c3nc4ccccc4o3)CC2)C1=O (stereo not given)	i	i	i	i
Cc1ccc(S(=O)(=O)N2CCN(C3CCN(Cc4ccccn4)C3=O)CC2)c(C)c1 (stereo not given)	i	i	i	i
O=C(c1ccco1)N1CCC(n2cc(-c3nc(-c4ccccc4)no3)nn2)C1 (stereo not given)	?	35µM	i	?
Cc1noc(C)c1-c1cc2c(cc(C)n2C)c(N2CCN(Cc3ccccc3)CC2)n1	?	i	i	44.7µM
Cc1ccc(CN2CC(Cn3c(C)cnc3-c3ccncc3)C2)o1	i	nt	nt	i
COc1ccc(Nc2cnc3ccc(-c4ccc(F)cc4)nn23)cc1	?	i	i	?
CC1=C[C@@H](CNC(=O)c2ccccc2)[C@H](C(C)C)C[C@H]1Cc1nnc(-c2cncn2C)o1	79.4µM	i	i	100µM
O=C(NCc1ccc(F)cc1)c1cn2cc(-c3cccc(C(F)(F)F)c3)sc2n1	i	nt	nt	?
COc1ccc(Cc2nc3nccc(-c4ccc(OC)c(OC)c4)n3n2)cc1	?	i	i	14.1µM
O=C(C1CCCCN1Cc1ccc(-c2cccs2)cc1)N1CCC(c2ccccc2)CC1 (stereo not given)	i	nt	nt	?
COc1ccc(-c2[nH]nc3ncc(-c4cccnc4OC)nc23)c(C)c1	100µM	i	i	?

Compound activity deposited in PubChem BioAssay by National Center for Advancing Translational Sciences (NCATS).
